# Source: PMC4336329 (PLoS ONE, 2015)
# Hit rate of the full screen: of about 310,000 compounds, about 14,000 (4.5%) showed an effect of 50% or more. The effect is printed as a negative number. The full list was thinned out, with strong results kept by preference.
# Biological target: human ether-à-go-go-related gene (hERG) potassium channel (human, UniProt Q12809)
# Assay: primary screen, population patch clamp on CHO cells stably expressing hERG; higher = less effect of the substance
# 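Also: peak tail current of the secondary pulse compared with the same well before compound.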
# Chain of human ether-à-go-go-related gene (hERG) potassium channel (Q12809 whole entry, looked up): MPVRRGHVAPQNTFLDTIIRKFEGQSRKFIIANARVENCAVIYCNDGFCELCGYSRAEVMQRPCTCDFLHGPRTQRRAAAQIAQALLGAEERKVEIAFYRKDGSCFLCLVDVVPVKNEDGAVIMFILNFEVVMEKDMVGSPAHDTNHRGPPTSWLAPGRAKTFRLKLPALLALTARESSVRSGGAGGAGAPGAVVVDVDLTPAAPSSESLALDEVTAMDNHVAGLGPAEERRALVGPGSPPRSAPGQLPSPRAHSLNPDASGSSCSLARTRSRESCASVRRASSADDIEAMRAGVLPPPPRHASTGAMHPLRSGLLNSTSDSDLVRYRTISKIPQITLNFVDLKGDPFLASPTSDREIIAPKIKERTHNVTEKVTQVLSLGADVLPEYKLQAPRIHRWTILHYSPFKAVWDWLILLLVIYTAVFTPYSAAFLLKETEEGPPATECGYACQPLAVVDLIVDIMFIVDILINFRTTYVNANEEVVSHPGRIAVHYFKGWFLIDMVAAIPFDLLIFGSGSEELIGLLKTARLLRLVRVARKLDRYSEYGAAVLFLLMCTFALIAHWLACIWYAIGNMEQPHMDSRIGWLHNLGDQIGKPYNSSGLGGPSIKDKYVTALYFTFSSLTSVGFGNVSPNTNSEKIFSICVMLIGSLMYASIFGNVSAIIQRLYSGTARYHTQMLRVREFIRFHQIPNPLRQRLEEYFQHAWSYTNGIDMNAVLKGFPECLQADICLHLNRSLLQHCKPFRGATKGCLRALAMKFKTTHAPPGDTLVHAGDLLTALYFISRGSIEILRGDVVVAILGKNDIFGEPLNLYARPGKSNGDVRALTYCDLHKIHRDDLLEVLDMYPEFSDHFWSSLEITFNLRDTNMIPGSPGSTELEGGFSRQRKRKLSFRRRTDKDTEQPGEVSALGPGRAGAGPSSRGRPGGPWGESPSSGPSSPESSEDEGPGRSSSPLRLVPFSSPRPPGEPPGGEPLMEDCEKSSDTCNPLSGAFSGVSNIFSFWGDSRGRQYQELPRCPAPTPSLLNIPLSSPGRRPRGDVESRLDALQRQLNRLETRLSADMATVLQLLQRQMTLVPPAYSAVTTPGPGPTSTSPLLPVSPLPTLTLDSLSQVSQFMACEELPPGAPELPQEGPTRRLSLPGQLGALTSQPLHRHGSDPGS
row,Structure (SMILES),"hERG current change (%, negative = inhibition) at 10uM [%]"
1,CCOc1ccc(N(CC(=O)NC2CCCC2)C(=O)CCC(=O)Nc2nc(C)cs2)cc1,-28.8
2,COc1cc(C)c(S(=O)(=O)NOCc2ccc([N+](=O)[O-])cc2)c(C)c1C,8.43
3,O=C(c1cccc([N+](=O)[O-])c1)N1CCCN(C(=O)c2cccc([N+](=O)[O-])c2)CC1,-42
4,CNC(=O)Nc1ccc(C2SCCS2)cc1,7.02
5,Cc1ccc(OCCOC(=O)c2cc(S(=O)(=O)N3CCCCC3)ccc2N2CCOCC2)cc1,-9.24
6,Cc1cccc(C(=O)N2CCN(Cc3nc4sc5c(c4c(=O)[nH]3)CCCC5)CC2)c1,-58.4
7,O=C(NC1CC2CCCC(C1)N2Cc1ccccc1)c1ccc([N+](=O)[O-])cc1 (stereo not drawn),-81
8,Cc1c(C)n(CCCN(C)C)c2ncnc(NCc3ccccc3)c12,-13.9
9,O=C(NN1C(=O)c2ccccc2NC1c1ccc([N+](=O)[O-])o1)c1ccc(Br)cc1 (stereo not drawn),-72.7
10,COc1cc(C(CCN2CCOCC2)c2c(OC)cc(OC)c3c(C)cc(=O)oc23)cc(OC)c1OC (stereo not drawn),-79.3
11,Cc1nc2c(-c3ccc(F)cc3)c(C)nn2c(C)c1CCC(=O)N1CCN(c2ccc(F)cc2)CC1,-74.6
12,CCOC(=O)c1cc2occc2n1CC(=O)N1CCOCC1,6.95
13,Cc1nc2c(sc3nc4c(cc32)COC(C)(C)C4)c(=O)n1Cc1ccccc1,-10.6
14,CC(C)NCCCCOc1ccccc1-c1ccccc1.O=C(O)C(=O)O,-32.9
15,CCC(C)NC(=O)c1cn(CC)c2ccc(S(=O)(=O)N(C)C)cc2c1=O (stereo not drawn),1.45
16,Nc1c(C(=O)N2CCCC2)sc2nc(-c3ccccc3)ccc12,-70.7
17,CCCC(c1nnnn1Cc1ccc(OC)cc1)N1CCN(c2ccccc2OC)CC1 (stereo not drawn),-8.59
18,CCc1ccc(C(C(=O)NC2CCCC2)N(C(=O)/C=C/C(=O)Nc2cc(C)on2)c2ccccc2C)cc1 (stereo not drawn),9.58
19,COc1ccc(-c2nc(-c3ccc(NC(=O)c4ccncc4)cc3)no2)cc1OC,7.54
20,COCCN(C(=O)COC(=O)CCc1ccc(OC)cc1)c1c(N)n(Cc2ccccc2)c(=O)[nH]c1=O,27.6
21,COc1ccc(CNC(=O)C2CCN(C(=O)c3cccc(Cl)c3)CC2)cc1,-44.9

row,Structure (SMILES),"hERG current change (%, negative = inhibition) at 10uM [%]"
1,CCN(CC)c1ccc(/C=N/NC(=S)NCc2ccccc2)c(O)c1,12
2,CCOc1ccccc1NC(=O)CSc1nnc(Cn2c(=O)sc3ccccc32)n1C,-61.9
3,O=C(CSc1nc2c(c(=O)n1-c1ccccc1)SCC2)N1CCN(c2ccccc2)CC1,-76.5
4,CCOc1ccc(NC(=O)C2CCCN2S(=O)(=O)c2ccc3c(c2)C(C)(C)C(=O)N3C)cc1 (stereo not drawn),-6.75
5,Cc1ccc(C(=O)Nc2cc(C(F)(F)F)ccc2-n2cncn2)o1,-9.88
6,Cc1[nH]n(-c2cccc([N+](=O)[O-])c2)c(=O)c1-c1ccccc1,15.8
7,COc1ccc(Cn2c(=S)[nH]c3cc(C(=O)NCCCN4CCOCC4)ccc3c2=O)cc1,24.1
8,O=C(NCc1ccccn1)c1cccc(S(=O)(=O)Nc2ccccc2Cl)c1,-2.4
9,CC(=O)Oc1ccc(/C=C2/SC(=S)N(Cc3ccccc3)C2=O)cc1,10.2
10,CCN(CC)S(=O)(=O)c1ccc(OC)c(NC(=O)C2CC(=O)N(c3ccc(C)cc3)C2)c1 (stereo not drawn),-19.6
11,O=C(O)C(=O)O.O=C(c1cccs1)N1CCN(CCCc2ccccc2)CC1,-64.5
12,Brc1ccccc1-c1nc(-c2ccccc2)no1,5.04
13,CC(NC(=O)OCc1ccccc1)c1ccccc1 (stereo not drawn),-22.9
14,O=C(NCCO)/C(=C\c1cccc([N+](=O)[O-])c1)NC(=O)c1ccco1,6.73
15,COC(=O)C1=C(c2ccc(F)cc2OCc2ccccc2)C[C@@H]2CC[C@H]1N2C(=O)NCC1CC1,-51.5
16,O=C1OCCC1Sc1nc2ccccc2n1Cc1ccccc1 (stereo not drawn),-46.3
17,COCCNC(=S)Nc1ccc2nc(N3CCOCC3)cc(C)c2c1,-0.507
18,Cc1nn(-c2ccccc2)c(C)c1C(=O)OCC(=O)N1CC(=O)Nc2ccccc21,1.89
19,Cc1cccc(CCNC(=O)CN(C)S(=O)(=O)c2cnc[nH]2)c1,4.07
20,CC1=NNC(=O)C1C(c1cccc(O)c1)C(C#N)C#N (stereo not drawn),14.3
21,Nc1ccc(-c2ccc(N)c(C(=O)O)c2)cc1C(=O)O,7.74
